Columns and labels:
Assay in all cases: PBM binding z-score (relative to random genomic background probes); higher = stronger binding; sequences stand for … in GC…GCGATTGACAGCGTAGAATGAAGG
[1] = tested on: FXR:RXRa (NR concentration 270 nM, RXRa partner concentration 90 nM)
Outline: (§1)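 Each nuclear receptor dimer, without ligand, was incubated for 1 h on custom Agilent 4×180K protein-binding microarrays. Binding was detected with antibodies against each partner (one per run), and scanned fluorescence was regression-normalized. The binding z-scores are referenced to random human genomic background probes.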

[2] = tested on: LXRa:RXRa (NR concentration 270 nM, RXRa partner concentration 90 nM)
Outline: as §1

[3] = tested on: LXRa homodimer (NR concentration 270 nM)
Outline: as §1

[4] = tested on: LXRb:RXRa (NR concentration 270 nM, RXRa partner concentration 90 nM)
Outline: as §1

[5] = tested on: LXRb homodimer (NR concentration 270 nM)
Outline: as §1

[6] = tested on: PPARa:RXRa (NR concentration 270 nM, RXRa partner concentration 90 nM)
Outline: as §1

[7] = tested on: PPARg:RXRa (NR concentration 180 nM, RXRa partner concentration 90 nM)
Outline: as §1

[8] = tested on: PPARg:RXRa 270nM:90nM, anti-RXR (NR concentration 270 nM, RXRa partner concentration 90 nM)
Outline: as §1

[9] = tested on: PPARg:RXRa 30nM:10nM, anti-RXR (NR concentration 30 nM, RXRa partner concentration 10 nM)
Outline: as §1

[10] = tested on: PPARg:RXRa 90nM:30nM, anti-RXR (NR concentration 90 nM, RXRa partner concentration 30 nM)
Outline: as §1

[11] = tested on: PPARg:RXRa DBDmut IVT, anti-RXR (DBD mutation: RXRa K156A/R161A, NR concentration 270 nM, RXRa partner concentration 90 nM)
Outline: as §1

[12] = tested on: PPARg:RXRa IVT, anti-PPARg (NR concentration 270 nM, RXRa partner concentration 90 nM)
Outline: as §1

[13] = tested on: PPARg DBDmut:RXRa IVT, anti-PPARg (DBD mutation: PPARg1 K132A/R137A, NR concentration 270 nM, RXRa partner concentration 90 nM)
Outline: as §1

[14] = tested on: PPARg DBDmut IVT, anti-PPARg (DBD mutation: PPARg1 K132A/R137A, NR concentration 270 nM)
Outline: as §1

[15] = tested on: PPARg homodimer (NR concentration 180 nM)
Outline: as §1

[16] = tested on: PXR:RXRa (NR concentration 270 nM, RXRa partner concentration 90 nM)
Outline: as §1

[17] = tested on: PXR homodimer (NR concentration 270 nM)
Outline: as §1

[18] = tested on: RARa:RXR (NR concentration 270 nM, RXRa partner concentration 90 nM)
Outline: as §1

[19] = tested on: RARa homodimer (NR concentration 270 nM)
Outline: as §1

[20] = tested on: RARb:RXRa (NR concentration 270 nM, RXRa partner concentration 90 nM)
Outline: as §1

Sequence | PBM binding z-score [1] | PBM binding z-score [2] | PBM binding z-score [3] | PBM binding z-score [4] | PBM binding z-score [5] | PBM binding z-score [6] | PBM binding z-score [7] | PBM binding z-score [8] | PBM binding z-score [9] | PBM binding z-score [10] | PBM binding z-score [11] | PBM binding z-score [12] | PBM binding z-score [13] | PBM binding z-score [14] | PBM binding z-score [15] | PBM binding z-score [16] | PBM binding z-score [17] | PBM binding z-score [18] | PBM binding z-score [19] | PBM binding z-score [20]
CCTACTGGGCCACGAAACGTCATTGATTCAGTGA | -0.574 | -0.675 | -0.582 | -0.896 | -0.886 | 0.486 | 1.59 | 1.19 | -0.214 | 0.157 | 5.46 | 4.94 | 0.954 | 0.628 | -0.288 | -0.903 | -0.805 | -0.908 | -0.363 | 0.0906
GTACCAAGGTGAAGAGGTCGTTGATGAGTAGGCG | 1.67 | 1.32 | 0.0368 | 1.13 | -0.425 | 3 | 1.95 | 2.49 | 0.544 | 1.72 | 1.79 | 2.51 | -0.57 | -0.181 | 1.37 | 2.15 | 0.607 | 2.68 | -0.129 | 2.35
CCGACTGGGGCAGAAAGGTTACCACACCATCCGG | 0.286 | 0.428 | 0.0458 | 0.833 | -1.17 | 2.21 | 1.74 | 2.66 | 0.555 | 2.13 | 1.83 | 1.76 | -0.724 | -0.799 | 0.71 | 0.929 | -0.219 | 1.85 | 0.0999 | 1.92
TCGAGTTGGTTACCAATGGGGCATTCAGCTTTCT | -0.51 | -0.505 | -1.1 | -0.17 | -0.988 | -0.0256 | -0.676 | 0.352 | 0.536 | 0.652 | 0.424 | -0.405 | -1.9 | -0.375 | -1.66 | -0.425 | -0.63 | -0.69 | -1.31 | -0.219
TCTATTAGTTGATTATGGCAACCGAAACAGCGGA | 0.958 | 0.726 | 0.306 | 0.64 | 1.08 | 0.209 | 0.113 | 1.91 | 4.11 | 3.45 | 2.17 | 0.613 | 1.3 | 1.66 | 1.37 | 0.553 | 0.671 | 0.747 | 1.89 | 0.407
CAGCCCAGGTCAGGGCCAGTATAGGAGGAACGTT | 2.46 | 1.34 | -0.516 | 1.01 | -0.951 | 2.27 | 0.962 | 0.716 | -0.353 | 0.469 | 0.375 | 1.26 | -1.13 | -1.33 | 0.907 | 0.95 | 0.194 | 1.49 | -0.138 | 3.45
ATATGTAGGTTATCGGGTCATTCAATTTGCGCAT | 3.06 | 3.55 | 1.95 | 3.51 | 0.979 | 5.11 | 7.6 | 6.31 | 3.98 | 6.15 | 7.45 | 7.56 | 2.44 | 2.36 | 2.28 | 3.43 | 1.39 | 3.8 | 1.75 | 2.87

From the supplement of paper PMC6555819
